From PubChem
Sampled rows, rich in hits. Any-hit rate of the full collection: about 5.4%.
p53 reactivation – qHTS assay for re-activators of p53 using a Luc reporter | actives 0.063% (n = 320,000) | AID 504706, 2011 | Potency, µM (series often up to 92.2 µM), for inactives: at the highest dose activity change, positive = activation, hits mostly activators | H1299 p53-A138V BP100-luciferase reporter, luminescence, 24 h; further: potency means the concentration at half of the fitted maximal effect; % of control where 0% means no effect; nearly all actives have a fitted effect of over 45% in size
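p53-null H1299 cells stably carrying temperature-sensitive p53-A138V and a BP100-luciferase reporter were pinned with compounds (4-point, 1:5 series) and held 24 hrs at 37 deg C. Luminescence was read 10 min after detection reagent.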
CtBP-E1A blk – qHTS Assay for Inhibitors of the CtBP/E1A Interaction; AlphaScreen GST-E1A/His-CtBP binding, 1536-well; hits give low values; activity change, % (no concentration beside the values); actives 0.49% (n = 340,000); AID 651724, 2012; CtBP / adenovirus E1A interaction (AlphaScreen); in the data active means activity change below about -65%; inconclusive means mostly about -30% to -63%; further: on the % scale 0 is the no-effect control and ±100 the full control effect
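Protein mix (5X: 125 nM each GST-E1A, His-CtBP) was incubated with pinned compound 2 h at 37 deg C in dark, in 50 mM Tris pH 8.0 buffer with 300 mM NaCl. Glutathione donor and nickel acceptor beads followed; AlphaScreen signal read after 1 h.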
Six1-Eya2 inh – qHTS Assay for Inhibitors of the Six1/Eya2 Interaction. AlphaScreen GST-Six1/His-Eya2 binding, biochemical; hits give low values. activity change, % (test concentration not listed). AID 651725, 2012. Homeobox protein SIX1 (Homo sapiens) + Protein phosphatase EYA2 (Homo sapiens), …. actives 0.56% (n = 360,000); in the data active means activity change below about -65%; inconclusive means mostly about -30% to -63%; further: on the % scale 0 is the no-effect control and ±100 the full control effect
Target sequence (O00167 whole entry, looked up): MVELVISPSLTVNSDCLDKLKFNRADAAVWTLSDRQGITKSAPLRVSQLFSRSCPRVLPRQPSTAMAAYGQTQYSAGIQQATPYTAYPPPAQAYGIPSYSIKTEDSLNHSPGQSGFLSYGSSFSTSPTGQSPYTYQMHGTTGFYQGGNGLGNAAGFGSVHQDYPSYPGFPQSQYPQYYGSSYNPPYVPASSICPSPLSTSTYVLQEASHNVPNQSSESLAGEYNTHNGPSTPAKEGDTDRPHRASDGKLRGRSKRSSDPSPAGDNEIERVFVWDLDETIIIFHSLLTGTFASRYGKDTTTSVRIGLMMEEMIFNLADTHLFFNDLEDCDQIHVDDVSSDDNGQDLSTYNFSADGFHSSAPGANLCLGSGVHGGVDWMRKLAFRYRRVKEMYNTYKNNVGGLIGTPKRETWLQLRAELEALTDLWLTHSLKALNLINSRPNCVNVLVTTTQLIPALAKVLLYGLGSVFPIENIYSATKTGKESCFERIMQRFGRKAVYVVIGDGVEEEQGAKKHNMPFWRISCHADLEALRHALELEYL
Target sequence (Q15475 whole entry, looked up): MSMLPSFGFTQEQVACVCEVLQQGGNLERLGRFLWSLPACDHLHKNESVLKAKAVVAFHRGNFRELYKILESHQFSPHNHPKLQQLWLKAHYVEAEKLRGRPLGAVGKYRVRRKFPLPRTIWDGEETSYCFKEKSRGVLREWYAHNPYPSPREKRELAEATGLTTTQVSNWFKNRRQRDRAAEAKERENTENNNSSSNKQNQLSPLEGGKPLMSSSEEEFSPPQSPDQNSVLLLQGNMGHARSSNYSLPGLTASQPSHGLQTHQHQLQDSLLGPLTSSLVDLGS
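Compounds are tested against tagged Six1 and Eya2 proteins bridged by glutathione donor and nickel acceptor beads; after a one-hour incubation at 37 °C without light, AlphaScreen emission is recorded.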
Gal4-VP16 FLuc – VP16 counterscreen qHTS for inhibitors of ROR gamma transcriptional activity | Drosophila S2 Gal4-VP16 UAS-luciferase, luminescence, 20 h | Potency, µM (top dose mostly 53.6 µM), without a hit: at the top dose activity, negative = inhibition, hits mostly inhibitors | actives 3.5% (n = 310,000) | AID 2546, 2010;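 further: Gal4-VP16 expression switched on by copper sulfate through the metallothionein promoter; potency means the concentration at half of the fitted maximal effect; on the % scale 0 is the no-effect control and ±100 the full control effect; nearly all actives have a fitted effect of over 50% in size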
RORgamma inh – qHTS for inhibitors of ROR gamma transcriptional activity. Nuclear receptor ROR-gamma (Mus musculus), P51450. Drosophila S2 Gal4-RORgamma UAS-luciferase reporter, 20 h. Potency, µM (doses to about 53.6 µM), inactives show at the highest dose activity change, negative = inhibition, actives largely listed as inhibitors. actives 5.4% (n = 310,000); further: potency means the concentration at half of the fitted maximal effect; on the % scale 0 is the no-effect control and ±100 the full control effect; nearly all actives have a fitted effect of over 60% in size
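Drosophila S2 cells stably expressing Gal4-DBD/mouse RORγ fusion under metallothionein promoter plus UAS-luciferase; compound 1 h, then 700 uM CuSO4 induction for 20 h at ambient temperature; inhibition read as reduced luminescence.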
* hit, by the source's call; ? = inconclusive; . = no result shown; ! = repeats disagree; [ ] = another dose, or the depositor's remark. Unless noted, the call rests on the fitted dose curve; in most records, active means well fitted curve in the direction sought with a large enough effect; inconclusive means small, poorly fitted or top-dose-only effect, or another doubt; inactive means no such curve, though single readings can be large; an effect the other way counts as inactive or inconclusive.

SMILES	p53 reactivation	CtBP-E1A blk	Six1-Eya2 inh	Gal4-VP16 FLuc	RORgamma inh
COc1cc2c(cc1/C=C/[N+](=O)[O-])OCO2	-10%	1	-4	?	7.9µM*
Cc1nn(C(C)(C)C)c(C)c1/C=N/OC(=O)Nc1ccc(Cl)c(Cl)c1	-12%	.	19	1µM*	0.22µM*
CCCCCCCCCOc1ccc2[nH]cc(CCN)c2c1	.	.	.	?	3.2µM*
COc1ccc2[nH]cc(CCN)c2c1	-2%	-13	-13	-15%	4%
C=CC(=O)OCCO	.	5	-4	18%	-10%
C/C(=N\NC(=O)c1ccccc1Cl)c1c(O)n(C2CCCCC2)c(=O)[nH]c1=O	4%	-1	-2	11µM*	7.1µM*
CCC(COC(=O)NC)NC(=O)Oc1cccc(C)c1 (stereo unspecified)	3%	-2	1	-5%	0%
C=CCC1(C(C)CCC)C(=O)N=C(S)NC1=O (stereo unspecified)	.	.	.	-4%	10µM*
NC1=C(Br)C(=O)c2ccccc2C1=O	-11%	?	-23	?	?
CC1O[C@@H](O[C@@H]2C(O)C[C@H](O[C@@H]3C(O)C[C@@H](OC4CC[C@@]5(C)C6CC[C@]7(C)C(C8=CC(=O)OC8)CC[C@@]7(O)C6CC[C@@H]5C4)OC3C)OC2C)CC(O)[C@H]1O (stereo partly specified)	.	.	.	3%	3.2µM*
COC(=O)[C@H]1C(=O)c2ccccc2O[C@@](C(=O)OC)(c2ccccc2)[C@@H]1c1ccccc1	.	.	.	4%[10 µM]	22%[10 µM]
O=C(c1cccc(C(F)(F)F)c1)C1CCCN(Cc2ncc[nH]2)C1 (stereo unspecified)	-3%	2	-13	16µM*	18%
CCCCCCn1c(=O)c(C(=O)Nc2ncccc2C)c(O)c2ccccc21	.	.	11	7.9µM*	14µM*
COC(=O)C12CC3=CCC4C(=O)N(c5ccccc5)C(=O)C4C3Cc3ccccc3[C@@H]1CNC2=O (stereo partly specified)	.	.	.	-1%	-4%
COc1ccccc1NC(=O)COC(=O)c1cc(C)n(C2CC2)c1C	2%	-23	-9	.	.
Cc1cc(C(=O)CN2C(=O)c3ccccc3C2=O)c(C)n1C1CC1	6%	2	0	16µM*	27%
Cc1coc2c1CCC(C)C2 (stereo unspecified)	.	.	.	0%	-14%
COc1ccc(C(=O)C2CCCN(C3CSCCSC3)C2)c(C)c1 (stereo unspecified)	1%	-9	-12	2%	10µM*
ClC(Cl)Br	.	.	.	-6%	-2%
Cc1cccc(-n2c(O)c(/C=N/NC(=O)c3ccncc3)c(=O)[nH]c2=O)c1	0%	-26	?	-10%	35µM*
C=C(C)C1Cc2c(ccc3c2OC2COc4cc(OC)c(OC)cc4C2C3=O)O1 (stereo unspecified)	.	.	.	?	0.035µM*
COC(=O)NC/C=C\c1nc(CC/C=C\C(=O)O[C@H]2C[C@H]3CC(=O)O[C@@H](/C=C\CC(C)C)C[C@@H]4CC[C@H](C)[C@H](C[C@@H](OC)C[C@H](C2)O3)O4)co1	.	.	.	?	0.0056µM*
CC(=O)Oc1ccc(Cl)c2cccnc12	.	.	.	0.71µM*	0.56µM*
C=CCCl	.	.	.	-3%	-4%
CCC(C(=O)O)C1CCC(C)C(C(C)C(O)C(C)C(=O)C(CC)C2OC3(C=CC(O)[C@@]4(CC[C@](C)(C5CC[C@@](O)(CC)C(C)O5)O4)O3)C(C)CC2C)O1 (stereo partly specified)	.	.	.	2.2µM*	1.8µM*
O=C1c2ccccc2C(=O)C1C(=O)C(c1ccccc1)c1ccccc1	.	.	.	8%	19%
Cc1ccsc1/C=C1\C(=O)NC(=S)N(C)C1=O	-4%	.	-5	22µM*	?
CC[C@@H]1CN2CCc3cc(OC)c(OC)cc3[C@H]2C[C@@H]1C[C@H]1NCCc2cc(OC)c(OC)cc21	.	.	.	?	0.56µM*
